# In the library only some 16% were active in any assay of this set; here they are far more common.
# TDP1 cell CPT: qHTS for Inhibitors of human tyrosyl-DNA phosphodiesterase 1 (TDP1): qHTS in cells in presence of CPT; Potency, µM (top dose mostly 46.2 µM), inactives show at the highest dose activity change, negative = growth inhibition, hits mostly inhibitors; 420,000 tested, 12% active; chicken DT40 Tdp1-/-;hTDP1 cells + 20 nM CPT, ATP luminescence, 48 h; further: potency means the concentration at half of the fitted maximal effect; on the % scale 0 is the no-effect control and ±100 the full control effect; nearly all actives have a fitted effect of over 55% in size
#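 Chicken DT40 Tdp1-/- cells stably complemented with human TDP1 were seeded at 400 cells/well in medium containing 20 nM camptothecin, exposed to pin-transferred compounds, and grown at 37 °C for at least 48 hr. Viability was read as ATP luminescence.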
# TDP1 block: qHTS Assay for Inhibitors of Tyrosyl-DNA Phosphodiesterase (TDP1); Tyrosyl-DNA phosphodiesterase 1 (Homo sapiens), Q9NUW8; recombinant TDP1, AlphaScreen DNA substrate cleavage; Potency, µM (top dose mostly 130 µM), without a hit: at the highest dose activity change, negative = inhibition, usual class: inhibitors; 350,000 tested, 0.28% active; AID 485290, 2010; further: potency means the concentration at half of the fitted maximal effect; on the % scale 0 is the no-effect control and ±100 the full control effect; nearly all actives have a fitted effect of over 40% in size
# Target sequence (Q9NUW8 whole entry, looked up): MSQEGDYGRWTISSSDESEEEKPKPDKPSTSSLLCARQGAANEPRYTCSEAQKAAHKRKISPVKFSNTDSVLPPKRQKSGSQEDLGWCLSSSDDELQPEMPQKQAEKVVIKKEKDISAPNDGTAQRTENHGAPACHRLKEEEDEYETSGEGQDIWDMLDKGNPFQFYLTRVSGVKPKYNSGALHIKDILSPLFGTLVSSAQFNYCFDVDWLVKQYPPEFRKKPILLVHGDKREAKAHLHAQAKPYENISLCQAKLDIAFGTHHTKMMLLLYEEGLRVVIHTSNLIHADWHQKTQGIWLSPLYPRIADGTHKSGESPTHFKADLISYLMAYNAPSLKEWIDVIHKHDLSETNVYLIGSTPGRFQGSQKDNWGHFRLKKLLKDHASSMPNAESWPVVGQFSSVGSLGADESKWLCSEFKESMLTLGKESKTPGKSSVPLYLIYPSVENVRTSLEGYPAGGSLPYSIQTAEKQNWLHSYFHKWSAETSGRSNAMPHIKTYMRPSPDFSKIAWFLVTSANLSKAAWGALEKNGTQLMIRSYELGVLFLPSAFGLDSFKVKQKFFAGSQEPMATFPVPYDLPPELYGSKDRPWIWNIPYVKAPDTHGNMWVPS
#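 Recombinant E. coli-expressed Tdp1 (1 nM) preincubated with compound 15 min at RT, then 5'-biotin/3'-phosphotyrosine-FITC DNA substrate (15 nM) added for 5 min. AlphaScreen beads (10 ug/ml) added, 10 min RT; tyrosine-FITC cleavage read as signal loss.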
# uPA generation: qHTS for Inhibitors of Cell Surface uPA Generation | cell surface uPA generation assay, qHTS | Potency, µM (titrated, usually from 38.3 µM), inactives show at the highest dose activity change, negative = inhibition, actives largely listed as inhibitors | 330,000 tested, 0.31% active | AID 540303, 2011; active means well fitted inhibition curve with a large enough effect; inconclusive means small, poorly fitted or top-dose-only effect; inactive means no such curve, though single readings can be large or run the other way; tested in mouse RAW 264.7 cells; further: potency means the concentration at half of the fitted maximal effect; on the % scale 0 is the no-effect control and ±100 the full control effect; nearly all actives have a fitted effect of over 55% in size
# TDP1 cell noCPT: qHTS for Inhibitors of human tyrosyl-DNA phosphodiesterase 1 (TDP1): qHTS in cells in absence of CPT. DT40 Tdp1-/- hTDP1 cells, no CPT, ATP luminescence, 48 h. Potency, µM (top dose mostly 46.2 µM), without a hit: top-dose activity change, negative = growth inhibition, usual class: inhibitors. 420,000 tested, 15% active; further: potency means the concentration at half of the fitted maximal effect; on the % scale 0 is the no-effect control and ±100 the full control effect; nearly all actives have a fitted effect of over 55% in size
#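 Growth kinetics read by CellTiter-Glo luminescence after ≥48 hr at 37 °C. Cells: DT40 Tdp1-/- stably carrying human TDP1, 400 per well, compound exposure in the absence of CPT (DMSO vehicle).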
# miR-21 reporter: qHTS Assay for Modulators of miRNAs and/orActivators of miR-21; HeLa miR-21 FLuc reporter, luciferase, 48 h; Potency, µM (doses to about 38.3 µM), for the others: at the top dose activity change, positive = activation, most hits filed as activators; 340,000 tested, under 10 active;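 further: % of control where 0% means no effect; miR-21 action dims this reporter so a rising signal means less miR-21 action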
#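 HeLa miR-21-FLuc reporter line, endogenous miR-21; 2000 cells/well in DMEM/10% FBS; compound titration up to ~40uM final, 48 h, 37 degree Celsius; luciferase detection reagent, 15 min lysis, CCD luminescence.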
# Active calls of the source: *; ? = inconclusive; / = no result shown; [ ] = dose if it differs, or a comment. Unless noted, the call rests on the fitted dose curve; in most records, active means well fitted curve in the direction sought with a large enough effect; inconclusive means small, poorly fitted or top-dose-only effect, or another doubt; inactive means no such curve, though single readings can be large; an effect the other way counts as inactive or inconclusive.
SMILES,TDP1 cell CPT,TDP1 block,uPA generation,TDP1 cell noCPT,miR-21 reporter
O=C(C1CCC(CNc2nc(=S)[nH]c3ccccc23)CC1)N1CCN(c2ccccn2)CC1 (stereo unspecified),18.4µM*,7.1%,10.3%,18.4µM*,-3.5%
Cc1ccc(C(=O)Nc2nc(-c3ccc(F)cc3)cs2)o1,?,/,1.3%,?,18.6%
O=C(Nc1ccc(-n2nncc2-c2ccco2)cc1)c1cccc(F)c1,?,3.1%,/,?,-4.6%
Cc1cccnc1NC(=O)c1nn(C)c2c1CS(=O)(=O)c1ccccc1-2,-4.8%,1.7%,-10.8%,3.0%,-4.2%
CCOc1ccc(-c2nnn(CC(=O)c3ccc4c(c3)OCCO4)n2)cc1OCC,?,2.9%,-6.9%,18.4µM*,0.9%
NC(=S)NNc1cccc2cccnc12,6.51µM*,2.6%,-3.8%,11.6µM*,-22.3%
CCOC(=O)[C@@H]1[C@H]2COc3ccccc3[C@@H]2N2C(=O)N(c3ccc(F)cc3)C(=O)[C@@]12C,-12.2%,/,-11.7%,-14.8%,0.4%
CCCCCCc1ccc(OCC(=O)O)cc1OCC(=O)O,-0.8%,1.0%,5.8%,-0.1%,0.5%
Cc1ccc(-n2ncc3c(Nc4ccc5c(c4)OCCO5)ncnc32)cc1Cl,?,2.6%,/,23.1µM*,-46.9%
O=C(Nc1ccc2c(c1)OCCO2)c1cc(-c2ccccc2)nc2ccccc12,?,4.0%,11.9%,23.1µM*,4.5%
CN(C)S(=O)(=O)c1ccc(N2CCCC2)c(C(=O)Nc2ccccc2)c1,-27.1%,2.7%[0.505 µM],-8.9%,-15.0%,/
CCOC(=O)c1ccc(Nc2cc(C)nc(-c3ccccc3O)n2)cc1,?,-2.3%,-0.1%,29.1µM*,5.2%
O=C(NCc1ccccc1Cl)c1ccc(NC(=O)c2nsc3ccccc23)cc1,18.4µM*,0.0%,/,18.4µM*,-30.7%
O=S(=O)(c1ccc(-c2cc(C(F)(F)F)on2)s1)N1CCN(c2cccc(Cl)c2)CC1,-4.5%,5.3%,/,-4.2%,1.6%
Cc1ccc(NC2=C/C(=N/S(=O)(=O)c3cccs3)c3ccccc3C2=O)cc1C,?,5.3%,-5.3%,7.31µM*,-20.6%
O=C(c1csc2c1CCCC2)N1CCN(c2cccc(C(F)(F)F)c2)CC1,?,-4.5%,-0.7%,14.6µM*,0.7%
O=C(CN(C(=O)CNC(=O)c1ccco1)c1ccc(Cl)c(Cl)c1)NC1CCCCC1,-18.2%,2.0%,-5.3%,-20.5%,0.1%
COc1ccc(C(C)=O)cc1CSc1nc2ccccc2c(=O)n1-c1ccccc1C,18.4µM*,5.3%,5.6%,20.6µM*,-7.5%
CCN(CC)CC(C)OC(=O)c1ccccc1Cl (stereo unspecified),-21.0%,2.5%,-5.1%,-10.7%,0.4%
Cc1nc(C(F)(F)F)ccc1C(=O)N1CCCC(C)(C(=O)O)C1 (stereo unspecified),-2.3%,/,/,-9.5%,/
O=C(NC1CCCC1)C1c2ccccc2OCC(=O)N1CCCN1CCOCC1 (stereo unspecified),-23.4%,/,/,-26.8%,/
Clc1ccc(CNc2cc(-c3ccccc3)nc3nncn23)cc1,16.4µM*,-2.3%,/,13µM*,23.8%
O=C(O)c1ccc(Sc2nnc(-c3cccc(Br)c3)o2)c([N+](=O)[O-])c1,3.7%,2.3%,-13.2%,2.1%,-1.8%
CCCn1c2ccc(F)cc2c2nnc(SCCN3CCOCC3)nc21,18.4µM*,/,-14.8%,?,-8.7%
O=C(CN1CCN(C(c2ccccc2)c2ccccc2)CC1)NCc1ccccc1,5.1%,3.6%,-2.5%,?,4.2%

# Compound activity deposited in PubChem by National Center for Advancing Translational Sciences (NCATS).
